Assay outcomes: PubChem, National Center for Advancing Translational Sciences (NCATS)
A selection: hits, their analogues and other compounds. The true share with any hit is near 3.2%.
GBA mod – modulators of human glucocerebrosidase; purified enzyme, resorufin glucoside fluorescence (screen aimed at inhibitors), 20 min; 1.1% of 48,000 active; Potency, µM; P04062; in the data active = potency below about 15 µM; inconclusive = mostly about 16 µM to 33 µM;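 also: the screen sought inhibitors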
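Normal human glucocerebrosidase (0.2 nM final) was assayed with resorufin β-D-glucopyranoside (30 uM final) in 50mM citric acid/KH2PO4, 10mM sodium taurocholate, 0.01% tween-20, pH 5.9. Compounds were titrated; fluorescence (Ex 548, Em 600) read after 20 min at RT.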
Bst PK mod – alters activity of Bacillus stearothermophilus pyruvate kinase; purified pyruvate kinase, luminescence ATP production; ribose 5-phosphate activator present at AC10; Potency, µM; 1.2% of 51,000 active; AID 361; in the data active = potency below about 11 µM; inconclusive = mostly about 12 µM to 25 µM;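 the screen sought inhibitors and activators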
FLuc inh – blocks Photinus pyralis firefly luciferase activity. P08659. purified firefly luciferase, luminescence, 8 min. Potency, µM (highest dose often 57.1 µM), actives largely listed as inhibitors. 2.2% of 72,000 active. AID 411; active = well fitted inhibition curve with a large enough effect; inconclusive = small, poorly fitted or top-dose-only effect; also: nearly all actives have a fitted effect of over 40% in size
Target sequence (P08659 whole entry, looked up): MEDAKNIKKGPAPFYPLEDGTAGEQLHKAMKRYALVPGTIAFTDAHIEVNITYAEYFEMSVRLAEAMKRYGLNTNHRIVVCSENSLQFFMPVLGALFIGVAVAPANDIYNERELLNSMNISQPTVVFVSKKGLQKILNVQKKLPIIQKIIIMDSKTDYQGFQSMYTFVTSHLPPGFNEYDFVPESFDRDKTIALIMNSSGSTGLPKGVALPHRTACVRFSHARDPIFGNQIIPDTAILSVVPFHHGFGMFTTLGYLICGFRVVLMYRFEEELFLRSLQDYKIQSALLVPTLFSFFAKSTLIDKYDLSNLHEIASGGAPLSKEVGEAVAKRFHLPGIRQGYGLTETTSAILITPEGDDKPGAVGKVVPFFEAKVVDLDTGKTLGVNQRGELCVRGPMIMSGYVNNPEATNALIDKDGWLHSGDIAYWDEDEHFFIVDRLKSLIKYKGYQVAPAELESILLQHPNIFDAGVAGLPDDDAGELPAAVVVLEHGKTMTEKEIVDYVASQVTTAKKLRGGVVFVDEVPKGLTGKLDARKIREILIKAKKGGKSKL
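Luminescence read-out after 8 min at room temperature; enzyme reaction used luciferin plus 10 uM ATP (linear range) in imidazole buffer pH 7.2 with KCl, MgCl2, Tween 20 and BSA. Each sample was run as a titration.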
A number is an active result; . = inactive; ? = inconclusive; / = no result shown; [ ] = another dose, or the depositor's remark.

SMILES	GBA mod	Bst PK mod	FLuc inh
Cc1c(C)c2c(c(C)c1O)CC[C@@](C)(C(=O)O)O2	/	/	.
N#CC(C#N)=c1ccc2c(c1)N1C3=C(CCCC3)CC3CCCCC31N=2 (stereo not drawn)	/	/	.
O=c1c[n+](CC[n+]2cc(=O)o[nH]2)[nH]o1	/	/	.[11.4 µM]
COc1cc(OC)c(C2CC(=O)N3CN(C)CSC3=C2C#N)cc1OC (stereo not drawn)	/	/	.
Cc1cc2n(n1)C(c1sccc1C)Nc1ccccc1-2 (stereo not drawn)	.	.	.
O=C(c1cc(C(F)(F)F)cc(C(F)(F)F)c1)N1CCC[C@@]2(CCN(Cc3nccs3)C2)C1	/	/	.[11.4 µM]
Cc1ccc(-n2ncc3c(N4CCN(c5ccccc5)CC4)ncnc32)c(C)c1	/	.	.
Cc1ccc(-c2nnc(SCc3ccccc3F)o2)cc1	.	.	20µM
O=C(CCNc1ccc(F)c(Cl)c1)c1ccco1	/	/	.
c1ncc(-c2ccoc2)c(NC2CC2)n1	/	/	.[2.29 µM]
COc1cccc(C(=O)Nc2ccc(N(C)C)cc2)c1OC	.	.	16µM
CC1CCN(CC(=O)N2c3ccccc3Sc3cc4ccccc4cc32)CC1	/	/	.[11.4 µM]
Fc1ccc(-c2nnc(NC3=NCCCCC3)o2)cc1	.	4.51	2.51µM
CS(=O)(=O)Nc1cccc(-c2nc(N3CCOCC3)c3ccccc3n2)c1	/	/	.[2.29 µM]
COc1ccc(CNC(=O)c2ccc3nccnc3c2)cc1	.	/	.
Cc1cc(C(=O)Nc2sc(C)c(-c3ccc(F)cc3)c2C(N)=O)no1	.	.	7.9µM
O=C(Nc1ccccc1)N1CC[C@@]2(CCCN(C(=O)c3cccc(F)c3)C2)C1	/	/	.[11.4 µM]
Clc1ccc2nc(N3CCCCC3)[nH]c2c1	/	.	12.6µM
O=C(COc1ccccc1Cl)Nc1ccc2c(c1)OCCO2	/	/	10µM
CC(C)c1nc(SCC(=O)N2CCCC2)c2ccccc2n1	.	/	7.9µM
Cc1cccc(/C=C\c2ccccc2)n1	/	/	7.9µM
CC(C)(C)NC(=O)NC(=O)COc1ccccc1C#N	.	.	20µM
O[C@H]([C@H](O)[C@@H](O)c1nc2ccccc2[nH]1)[C@@H](O)c1nc2ccccc2[nH]1	/	/	.[11.4 µM]
CC(=O)Nc1ccc(NC(=O)c2ccco2)cc1	/	/	.
Cc1nc2ccccn2c1-c1nnco1	.	.	.
SMILES	GBA mod	Bst PK mod	FLuc inh
COCCn1c(=O)c(-c2cc(F)cc(F)c2)nc2cnc(Oc3cccc(Cl)c3)nc21	/	/	.[11.4 µM]
COc1cccc(C(=O)Nc2c(C)n[nH]c2C)c1	.	.	.
CC1=C(C(=O)Nc2ccccc2)C(c2ccco2)C(C#N)=C(SCC(=O)Nc2cccc(C)c2C)N1 (stereo not drawn)	8.55	.	.
N=C(N)SCCN1CCCCC1	/	/	.[11.4 µM]
COC(=O)N1CCC2(CC1)CN(C(c1ccccc1)c1ccccc1)C2	/	/	.[11.4 µM]
Cc1cccc(OCC(=O)Nc2ccc3c(c2)OCCO3)c1	.	.	13µM
O=S(=O)(Nc1cccnc1)c1cccc2cccnc12	/	/	.
COc1ccc(OC)c(NC(=O)CN2C(=O)c3ccccc3S2(=O)=O)c1	/	/	.
Cc1cc(N)c2cc(NC(=O)Nc3ccc4nc(C)cc(N)c4c3)ccc2n1	/	/	.[11.4 µM]
Cc1c(CCC(=O)O)c(=O)oc2cc(O)ccc12	/	/	.
COCCCn1cnc2oc3nc4ccccc4nc3c2c1=O	.	/	25µM
CCN(CCO)Cc1cc(=O)oc2c(C)c(C)ccc12	.	.	.
CO[C@H]1COC(=O)[C@H](C)COC(=O)[C@@H](OCc2ccccc2)/C=C\[C@@H]1C	/	/	.[11.4 µM]
O=C(Nc1ccccc1)N1CCC2(CC1)CCN(C(=O)c1cccc(F)c1)CC2	/	/	.[11.4 µM]
C[C@]1(c2ccccc2)O[C@@H]2C[C@@H]3[C@@H]4CCC5=CC(=O)C=C[C@@]5(C)[C@]4(F)[C@H](O)C[C@]3(C)[C@@]2(C(=O)CO)O1	/	/	.[11.4 µM]
CC(=O)Nc1ccc2nc(-c3cccs3)[nH]c2c1	/	/	16µM
O=C(O)[C@H]([C@H]1NCCS1)N1C(=O)c2ccccc2C1=O	/	/	.[11.4 µM]
CCn1c(=S)sc2nc(C)sc21	.	.	.
O=c1[nH]c(SCc2ccc(F)cc2)nc2c1cnn2-c1ccc(F)cc1	/	/	.
O=C(Nc1ccc2nc(-c3ccc(Br)o3)[nH]c2c1)c1cccs1	/	?	13µM
CC(C)(C)c1ccc(O)c(CN(Cc2cc(C(C)(C)C)ccc2O)C2CCCCC2)c1	/	/	.[11.4 µM]
C#C[C@@]1(O)CC[C@@H]2[C@@H]3CCC4=C(CCC(=O)C4)[C@H]3CC[C@]21C	/	/	.
c1ccc2nc(-c3nc4ccccc4[nH]3)ccc2c1	.	0.54	0.79µM
CCCCOc1[nH]c2nc(-c3ccco3)n(Cc3ccco3)c(=N)c2c1C#N	.	10.9	.
CC(C)CN1CCC2(CC1)CCN(C(=O)c1cc(C(F)(F)F)cc(C(F)(F)F)c1)CC2	/	/	.[11.4 µM]
SMILES	GBA mod	Bst PK mod	FLuc inh
CCOC(=O)c1c(NC(=O)c2ccc(Cl)s2)sc(C)c1C	/	/	.
O=C(NC1=NCCS1)c1ccncc1	.	.	.
CCOc1ccc(NC(=O)c2nccnc2CO)cc1	.	?	16µM
Fc1ccccc1-c1nc(-c2ccccc2)no1	?	5.8	6.3µM
CC1(c2ccc3noc(-c4ccc(Cl)cc4)c3c2)OCCO1	.	?	.
COc1ccc(C(=O)Nc2cc(OC)ccc2OC)cc1	.	/	20µM
O=C(O)Cc1nn(Cc2ccc(Br)cc2F)c(=O)c2ccccc12	/	/	.
O=C(/C=C/Nc1ccc(F)c(Cl)c1)c1ccco1	.	.	15.8µM
Cc1ccc(-c2nn(CC(=O)NCCN3CCOCC3)c(=O)c3ccccc23)cc1	.	.	.
C=CCc1ccccc1OC[C@H](O)CNC(C)C	/	/	.
CCOc1ccccc1C(=O)Nc1ccc2nc(N3CCN(c4ncccn4)CC3)cc(C)c2c1	.	.	.
CC(C)(C)NC[C@@H](O)c1ccc(O)c(CO)n1	/	/	.[11.4 µM]
c1ccc2[nH]c(-c3cscn3)nc2c1	.	.	.
COc1ccc(NC(=O)C2CCC(=O)N2S(=O)(=O)c2ccc(C)cc2)c(OC)c1 (stereo not drawn)	.	11	.
O=C(N/N=C1/C[C@@H](O)[C@@H](O)[C@@H]2[C@@H]3C(=O)N(C4CCCCC4)C(=O)[C@H]3CC[C@H]12)OCc1ccccc1	/	/	.[11.4 µM]
COCCCn1c2nc3ccccc3nc2c2c(=O)n(Cc3ccc(Cl)cc3)cnc21	7.3	.	.
Fc1ccc([C@H]2CCNC[C@H]2COc2ccc3c(c2)OCO3)cc1	/	/	5µM
CCCCC(=O)Nc1ccc(F)c(Cl)c1	/	.	.
C[N+](C)(C)CC(=O)N/N=C\c1ccncc1	/	/	.[11.4 µM]
c1csc(-c2ncc3ccccn23)c1	.	/	.
CCC(=O)Nc1cccc(NC(=O)c2ccc3c(c2)OCCO3)c1	.	/	16µM
CN1CC[C@@]2(CCN3CCc4c(oc5ccccc45)[C@@H]3C2)N(C)C1=O	/	/	.
CCCN=Cc1sc2ccc(OCC)cc2c1O	/	/	15.8µM
COC(=O)c1cccc(Nc2cc(C)nc(-c3ccccc3O)n2)c1	/	.	.
Cc1cccn2cc(CNc3ccccc3)nc12	.	.	.
O=C(Nc1ccc2c(c1)OCO2)c1ccncc1	/	/	.
Oc1oc(-c2ccco2)nc1C=Nc1cccc(Cl)c1	/	.	.
c1ccc(-c2noc(-c3cccc4ccccc34)n2)cc1	/	.	16µM
COC(=O)N1CCC2(CC1)CCN(c1ncccn1)CC2	/	/	.[11.4 µM]
